For eight compounds, growth results are on record in PubChem BioAssay (NCI).

Test systems include NCI-H23 lung; NCI-H226 lung; NCI-H322M lung; HOP-62 NSCLC; NCI-H460 lung; HOP-92 NSCLC; A549/ATCC NSCLC; 786-0 renal; COLO 205 colon; DU-145 prostate; K-562 leukemia; MALME-3M melanoma; MDA-MB-231 breast; RXF 393 renal; SF-268 CNS; SF-295 CNS; SF-539 CNS; UACC-257 melanoma; M14 melanoma; NCI-H522 lung.
Test in all cases: NCI-60 one-dose screen, 48 h (100 = growth as untreated, 0 = no growth, -100 = all killed)
What all share (details): 10 µM unless noted

About 83,000 compounds went through this panel and 20% of them were active in at least one assay; those are over-represented in the sample as a whole.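 Percent growth is the endpoint: 0 to 100 indicates growth inhibition (40 means 60% inhibition), 0 means no net growth, and negative values indicate cell death.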 Unmarked numbers belong to inactive results. Calls of active or inactive are those of the source. The calls were made as follows: active = growth percent below 10; inactive = the rest.

Consider `CNC(=O)c1cccc(Cn2nc(C)c(NC(=O)c3ccc(COc4ccc(C(F)(F)F)cc4C)cc3)c2C)c1`, for which the growth in the assay on NCI-H23 lung is 47.3%; in the assay on NCI-H226 lung it was 44.6%; in the assay on NCI-H322M lung, 88%; in the assay with HOP-62 NSCLC, 46.3%; with NCI-H460 lung, 47.7%; in the assay on HOP-92 NSCLC, 80%. The growth was 31.1% in the assay on A549/ATCC NSCLC; 54.8% in the assay with 786-0 renal; 42.7% in the assay on COLO 205 colon; 58.9% in the assay on DU-145 prostate; 23.3% in the assay on K-562 leukemia; 77.5% with MALME-3M melanoma. Also, the growth with MDA-MB-231 breast is 79.4%; in the assay on RXF 393 renal it was 70.4%; in the assay on SF-268 CNS, 61.9%; in the assay with SF-295 CNS, 27.9%; with SF-539 CNS it was 71.7%; in the assay on UACC-257 melanoma it was 8.63% (active). Moreover, the growth in the assay on M14 melanoma was 41.6%.
`COCCCN1CC(O)=C(c2nc(-c3ccc(C)cc3)cs2)C1=N`: the growth with NCI-H23 lung was 96%; in the assay with NCI-H226 lung, 96.3%; in the assay on NCI-H322M lung, 97.3%; in the assay on HOP-62 NSCLC, 91.6%; with NCI-H460 lung, 153%; in the assay on HOP-92 NSCLC it was 147%. Besides, the growth with NCI-H522 lung was 106%; with 786-0 renal, 94.8%; in the assay on COLO 205 colon it was 133%; in the assay with DU-145 prostate, 102%; in the assay on MALME-3M melanoma, 101%; in the assay with MDA-MB-231 breast it was 96.1%. The growth in the assay on RXF 393 renal was 94.3%; in the assay on SF-268 CNS it was 223%; with SF-295 CNS it was 123%; in the assay with SF-539 CNS it was 96.9%; in the assay with UACC-257 melanoma it was 83.7%; in the assay on M14 melanoma, 100%.
Turning to `O=C1c2ccccc2CCC12OC2c1cn(-c2ccccc2)nc1-c1ccc(Cl)cc1` (stereo not drawn), the growth in the assay with NCI-H23 lung is 103%; in the assay on NCI-H226 lung, 75.1%; in the assay on NCI-H322M lung it was 99.6%; with HOP-62 NSCLC, 108%; with NCI-H460 lung, 58.9%; with HOP-92 NSCLC, 40.5%. The growth in the assay with NCI-H522 lung is 87.1%; in the assay on 786-0 renal it was 115%; in the assay on COLO 205 colon, 93.9%; with DU-145 prostate, 111%; in the assay on MALME-3M melanoma, 105%; with MDA-MB-231 breast, 91.9%. The growth was 93.1% in the assay on RXF 393 renal; 93.1% in the assay with SF-268 CNS; 71.9% in the assay on SF-295 CNS; 93.4% in the assay with SF-539 CNS; 96.1% with UACC-257 melanoma; 97.7% in the assay with M14 melanoma.
For the compound `CCC(=O)Oc1ccc(/C(=C(\C)c2ccccc2)c2ccc(OCCN3CCCCC3)cc2)cc1`, the growth was 75.1% in the assay with NCI-H23 lung; 82.9% in the assay with NCI-H226 lung; 82% in the assay on NCI-H322M lung; 76% with HOP-62 NSCLC; 72% in the assay on NCI-H460 lung; 86.5% in the assay on HOP-92 NSCLC. The growth was 74.4% in the assay with NCI-H522 lung; 67.3% in the assay on 786-0 renal; 32.7% in the assay on COLO 205 colon; 91.5% in the assay on DU-145 prostate; 17.1% in the assay on K-562 leukemia; 79% in the assay with MALME-3M melanoma. The growth is 91.1% with MDA-MB-231 breast; 73.9% in the assay with RXF 393 renal; 80.3% in the assay with SF-268 CNS; 86.5% with SF-295 CNS; 62.2% in the assay with SF-539 CNS; 72.1% in the assay with UACC-257 melanoma. In addition, the growth in the assay on M14 melanoma is 72.3%.
`COc1cc(/C(C)=C(\c2ccc(Cl)cc2)c2ccc(OCCN(C)C)cc2)ccc1F`: the growth is 76.5% with NCI-H23 lung; 91% in the assay with NCI-H226 lung; 69% in the assay with NCI-H322M lung; 87.6% in the assay on HOP-62 NSCLC; 7.61% (active) in the assay with NCI-H460 lung; 44.6% in the assay on HOP-92 NSCLC. The growth with NCI-H522 lung was 80.2%; in the assay on 786-0 renal, 65.7%; with DU-145 prostate, 67.9%; in the assay on K-562 leukemia, 8.38% (active); with MALME-3M melanoma, -7.62% (active); in the assay with MDA-MB-231 breast, 50.8%. In addition, the growth is 60.5% in the assay with RXF 393 renal; 70.8% in the assay with SF-268 CNS; 89.7% with SF-295 CNS; 71.7% in the assay with SF-539 CNS; -4.66% (active) with UACC-257 melanoma; 31.5% in the assay on M14 melanoma.
`CN1CCN(CCNc2nccc(-c3c(-c4cccc(O)c4)nc4sccn34)n2)S1(=O)=O`: the growth in the assay on NCI-H23 lung is 46.1%; in the assay with NCI-H226 lung it was 100%; in the assay on NCI-H322M lung, 70.2%; with HOP-62 NSCLC, 79.3%; in the assay with NCI-H460 lung, 57.3%; in the assay with HOP-92 NSCLC it was 49%. The growth in the assay with NCI-H522 lung is 46.2%; in the assay with 786-0 renal, 93.2%; in the assay on COLO 205 colon it was 17.6%; in the assay with DU-145 prostate, 56.5%; in the assay on MALME-3M melanoma it was -20% (active); with MDA-MB-231 breast, 24.3%. For the same compound, the growth in the assay on RXF 393 renal is 39.2%; in the assay on SF-268 CNS it was 85.6%; in the assay on SF-295 CNS, 95.9%; in the assay with SF-539 CNS, 79.9%; in the assay on UACC-257 melanoma, -10.6% (active); in the assay with M14 melanoma, -4.02% (active).
Take `Cc1cc2c(C(=O)NCC#N)cccc2n1-c1nc2c(c(NCc3ccccc3)n1)CCCC2`: the growth is -41.8% (active) in the assay on NCI-H23 lung; -69.3% (active) in the assay on NCI-H226 lung; -19.5% (active) with NCI-H322M lung; -16.9% (active) in the assay with HOP-62 NSCLC; -35.7% (active) with NCI-H460 lung; -63.4% (active) in the assay on HOP-92 NSCLC. The growth in the assay with NCI-H522 lung was -24.9% (active); in the assay on 786-0 renal, -56.8% (active); with COLO 205 colon, -51% (active); in the assay on DU-145 prostate, 2.51% (active); in the assay on K-562 leukemia it was 1.31% (active); in the assay with MALME-3M melanoma it was -72.1% (active). The growth with MDA-MB-231 breast was -78.9% (active); in the assay on RXF 393 renal, -68.9% (active); in the assay on SF-268 CNS, -35.1% (active); in the assay on SF-295 CNS, -76.2% (active); in the assay with SF-539 CNS, -24.5% (active); in the assay on UACC-257 melanoma, -36.4% (active). Further, in the assay on M14 melanoma, the growth is -45% (active).
In the case of `Cc1cccc(NC(=O)Nc2ccc(-c3ccc4c(c3)NC(=O)/C4=C\c3ccc[nH]3)cc2)c1`, the growth with NCI-H23 lung is 61.6%; in the assay with NCI-H226 lung, 85.5%; with NCI-H322M lung, 89.8%; in the assay with HOP-62 NSCLC, 89.8%; in the assay with NCI-H460 lung, 26.3%; with HOP-92 NSCLC it was 127%. For the same compound, the growth in the assay with NCI-H522 lung was 85.3%; in the assay on 786-0 renal, 103%; in the assay on COLO 205 colon, 96.3%; in the assay with DU-145 prostate, 96.4%; with K-562 leukemia, 82.8%; in the assay with MALME-3M melanoma it was 105%. The growth in the assay on MDA-MB-231 breast was 93%; in the assay with RXF 393 renal it was 102%; in the assay with SF-268 CNS it was 95.2%; in the assay on SF-295 CNS, 66.1%; in the assay on SF-539 CNS, 62.7%; in the assay on UACC-257 melanoma, 102%. Further, in the assay with M14 melanoma, the growth is 84.9%.
